BAZ2B block: qHTS Assay for Inhibitors of BAZ2B | Bromodomain adjacent to zinc finger domain protein 2B (Homo sapiens), Q9UIF8 | AlphaScreen BAZ2B-H3K14Ac peptide displacement | Potency, µM (top dose mostly 114 µM), for the others: at the highest dose activity change, negative = inhibition, hits mostly inhibitors | 360,000 tested, 4.4% active; also: % is scaled to controls: 0 for no effect and ±100 for the full control effect; nearly all actives have a fitted effect of over 60% in size
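AlphaScreen displacement: compounds (up to 110uM) incubated 30 min at room temperature with a preformed 50 nM BAZ2B/50 nM biotinylated H3K14Ac peptide complex in PBS pH 7.4 with Tween-20. Donor and acceptor beads at 10 ug/mL final added, 20 min light-protected before reading.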
JMJD2A Tudor: qHTS Assay for Inhibitors of JMJD2A-Tudor Domain | Lysine-specific demethylase 4A (Homo sapiens), O75164 | AlphaScreen JMJD2A-Tudor / H3K4me3 peptide binding | Potency, µM (doses to about 114 µM), without a hit: at the highest dose activity change, negative = inhibition, hits mostly inhibitors | 390,000 tested, 4.4% active | AID 504339, 2011; also: % is scaled to controls: 0 for no effect and ±100 for the full control effect; nearly all actives have a fitted effect of over 50% in size
HP1b binding inh: HTS for Inhibitors of HP1-beta Chromodomain Interactions with Methylated Histone Tails. Chromobox protein homolog 1 (Homo sapiens), P83916. AlphaScreen HP1-beta / biotin-H3K9me3 peptide binding. Potency, µM (titrated, usually from 114 µM), for inactives: at the highest dose activity change, negative = inhibition, usual class: inhibitors. 390,000 tested, 0.56% active. AID 540317, 2011; also: nearly all actives have a fitted effect of over 70% in size
Target sequence (P83916 whole entry, looked up): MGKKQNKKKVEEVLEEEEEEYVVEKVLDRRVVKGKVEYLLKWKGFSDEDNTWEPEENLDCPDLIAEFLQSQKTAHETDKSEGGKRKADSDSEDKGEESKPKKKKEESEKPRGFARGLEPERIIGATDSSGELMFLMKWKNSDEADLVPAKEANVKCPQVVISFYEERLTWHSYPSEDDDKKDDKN
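Compound inhibition of the preformed complex between 50 nM HP1-beta and 50 nM biotinylated H3K9me3 peptide was read by AlphaScreen. Buffer was PBS pH 7.4 with 0.01% Tween-20. Incubations ran 30 min at room temperature, with 10 ug/mL donor/acceptor beads.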
GLS inh: qHTS for Inhibitors of Glutaminase (GLS) | Glutaminase kidney isoform, mitochondrial (Homo sapiens), O94925 | GLS enzymatic activity, qHTS titration | Potency, µM (top dose mostly 45.5 µM), without a hit: top-dose activity change, negative = inhibition, actives largely listed as inhibitors | 410,000 tested, 0.21% active | AID 624170, 2012; also: % is scaled to controls: 0 for no effect and ±100 for the full control effect
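Human kidney-isoform GLS in 45 mM KH2PO4 pH 8.2, 0.02% Tween-20, with compound, started with 1mM L-Glutamine (added stock). Glutamate oxidase/HRP/Amplex red coupled fluorescence read at start and after 30 min at RT.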
G9a inh: qHTS Assay for Inhibitors of Histone Lysine Methyltransferase G9a; AID 504332, 2011; Histone-lysine N-methyltransferase EHMT2 (Homo sapiens), Q96KQ7; 350,000 tested, 8.8% active; G9a H3K9 monomethylation, AlphaScreen, 2 h; Potency, µM (doses to about 102 µM), for inactives: at the top dose activity, negative = inhibition, most hits filed as inhibitors; also: % is scaled to controls: 0 for no effect and ±100 for the full control effect; nearly all actives have a fitted effect of over 75% in size
Target sequence (Q96KQ7 913-1193 limits assumed): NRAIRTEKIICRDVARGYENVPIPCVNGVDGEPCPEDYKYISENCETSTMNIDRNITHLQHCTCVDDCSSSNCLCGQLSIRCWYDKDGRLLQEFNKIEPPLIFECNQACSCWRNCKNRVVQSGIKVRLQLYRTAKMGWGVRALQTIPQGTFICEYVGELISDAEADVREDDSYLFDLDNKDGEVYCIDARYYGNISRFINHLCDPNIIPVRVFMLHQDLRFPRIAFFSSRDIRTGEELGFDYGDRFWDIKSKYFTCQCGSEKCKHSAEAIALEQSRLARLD
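Using a bead-based AlphaScreen, monomethylated H3K9 product from 2 h room-temperature reactions (G9a 20 nM, peptide 500 nM, SAM 20 uM) was detected with 0.5 ug/mL rabbit anti-H3K9me1 antibody.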
* hit, by the source's call; ? = inconclusive; / = no result shown; [ ] = remark or other dose. The list is not random: actives were taken first. Their share in the collection is about 10%. Calls follow the shape of the dose curve; as a rule, active = well fitted curve in the direction sought with a large enough effect; inconclusive = small, poorly fitted or top-dose-only effect, or another doubt; inactive = no such curve, though single readings can be large; an effect the other way counts as inactive or inconclusive. Potency is read from the fitted curve at half-maximal effect.

SMILES	BAZ2B block	JMJD2A Tudor	HP1b binding inh	GLS inh	G9a inh
CCOC(=O)c1c(C)[nH]c(C)c1S(=O)(=O)N1CCN(c2ccc(F)cc2)CC1	71µM*	4%	41%	16%	/
NC(=O)c1ccc(-c2ccc(Br)cc2)o1	-35%	-28%	-15%	0%	50µM*
CCc1cccc2c(C(=O)COC(=O)/C=C/c3ccc(O)c(OC)c3)c[nH]c12	-10%	-32%	2%	-2%	45µM*
COC(=O)c1cccc(/C=N/NC(N)=S)c1O	4.5µM*	?	34%	21%	-1%
COc1ccc(CC(=O)Nc2ccc(S(=O)(=O)Nc3cc(C)nc(C)n3)cc2)cc1OC	/	/	/	-10%	/
C=CCc1cccc2cc(C(=O)Nc3ccc(F)cc3)c(=O)oc12	-10%	-20%	9%	8%	2%[59 µM]
CCOC(=O)[C@]12CCCC=C1N(Cc1cccc3ccccc13)C(=O)[C@H](CC(=O)N1CCN(C(=O)c3ccco3)CC1)C2	/	/	/	2%	/
COC(=O)c1c(N)n(-c2ccc(NC(C)=O)cc2)c2nc3ccccc3nc12	-39%	-13%	35%	-8%	?
Cc1cc(C)n2nc(SC(C)C(=O)NCc3ccco3)nc2n1 (stereo unspecified)	?	-3%	27%	9%	56µM*
Brc1cc2c(cc1C1Nc3ccccc3C3C=CCC31)OCO2 (stereo unspecified)	-34%	-23%	19%	3%	42%[59 µM]
CCOC(=O)C1=C(C)Nc2ccc(C)cc2S1	50µM*	-25%	?	21%	?
CCN1CCN(C(=O)c2cc(S(=O)(=O)Nc3ccc(S(C)(=O)=O)cc3)ccc2Cl)CC1	-23%	-8%	26%	-6%	50µM*
O=C(NCc1nc2ccccc2[nH]1)C1=C[C@@H](c2ccc(C(F)(F)F)cc2)C[C@@H](OCc2ccc(CO)cc2)O1	/	-29%	29%	20%	/
COc1ccc(N2CC(C(=O)Nc3ccccc3N3CCCC3)CC2=O)c(OC)c1 (stereo unspecified)	3%	-20%	15%	11%	50µM*
CCOC(=O)C1(C)CCN1C(=O)c1cc(OC)ccc1Br (stereo unspecified)	/	/	/	7%	/
N#Cc1nc(-c2ccc(F)cc2)oc1N1CCCCC1	?	?	?	-5%	13µM*
COc1ccc(NC(=O)CNC(=O)C2CCCCC2)cc1OC	/	-10%	20%	7%	/
CC(C)(C)c1cc[n+](/C(C(=S)NC2CC2)=C(/[O-])c2ccc(Cl)s2)cc1	0%	-32%	-18%	?	10µM*
CC(C)C(=O)NC(c1cccc([N+](=O)[O-])c1)c1ccc2cccnc2c1O (stereo unspecified)	25µM*	?	29%	-23%	/
COc1ccc(-c2cc(C(F)(F)F)n3nc(C(=O)NCc4ccco4)cc3n2)cc1	4%	6%	25%	3%	-1%[59 µM]
O=C(NCc1ccccn1)c1ccc(Cl)c(S(=O)(=O)Nc2ccccc2C(=O)NCc2ccccn2)c1	8%	-31%	37%	-4%	50µM*
Cc1cc(C)nc(NC(=S)NC(=O)c2ccccc2F)n1	/	?	12%	1%	/
CC1CN(C(=O)CCc2cc(C(C)(C)C)c(O)c(C(C)(C)C)c2)CC(C)O1 (stereo unspecified)	1%	-12%	52%	-11%	77%
CCOC(=O)c1nnsc1NC(=O)Nc1ccc(OC)cc1	?	-17%	23%	3%	40µM*
COc1ccc2[nH]cc(CCNC(C)=O)c2c1	/	-19%	11%	-1%	0%[59 µM]
SMILES	BAZ2B block	JMJD2A Tudor	HP1b binding inh	GLS inh	G9a inh
O=C(O)C(Cc1c[nH]c2ccccc12)NS(=O)(=O)c1ccc(Cl)cc1 (stereo unspecified)	8%	1%	13%	2%	?
S=c1[nH]nc(COc2ccccc2)n1/N=C/c1ccccc1Br	-17%	-26%	4%	9%	8.9µM*
COc1cc(S(=O)(=O)Nc2ccccc2C(=O)N2CCCCC2)ccc1NC(C)=O	0%	1%	43%	0%	23%[12.7 µM]
CCOC(=O)C1=CC[C@@H](c2cc(OC)c(OC)c(OC)c2)N(S(=O)(=O)c2ccc(C)cc2)[C@H]1C(=O)OCC	/	-13%	29%	1%	/
CCN1CCN(C(=O)Nc2ccccc2OC)CC1	28µM*	2.2µM*	?	12%	2.2µM*
CN(C)c1ccc(C(CNS(=O)(=O)c2ccc(Cl)cc2)N2CCCC2)cc1 (stereo unspecified)	32µM*	50µM*	?	18%	?
CCc1nn(C(C)C(=O)NCCc2ccccc2)c(=O)c2cc3occc3n12 (stereo unspecified)	-2%	-9%	18%	2%	/
O=C(COc1ccccc1)NCC(c1cccs1)S(=O)(=O)c1ccc(Cl)cc1 (stereo unspecified)	-11%	18µM*	14µM*	-24%	10µM*
CN(CC(=O)Nc1ccc(S(N)(=O)=O)cc1)C1CCCCC1	7%	-4%	34%	16%	-4%
COc1ccc(NC(=O)c2cc(C3CCCCN3C(=O)CCCc3ccccc3)on2)c(C)c1 (stereo unspecified)	/	/	/	6%	/
CC(C)(C)c1ccc(OCCNCc2ccccc2)cc1	-8%	2.2µM*	?	2%	45µM*
Cc1cc(-c2nnc(-c3ccccc3)c(-c3ccccc3)n2)c(C)o1	?	?	-20%	12%	16µM*
O=C(O)c1ccc(NC(=S)NC(=O)c2ccc(-c3ccc(Br)cc3)o2)cc1	40µM*	16µM*	56µM*	202%	40µM*
CC(C)NC(=O)NC(=O)CSc1ccc(S(=O)(=O)N2CCOCC2)cn1	34%	10%	22%	1%	45µM*
O=[N+]([O-])c1ccccc1/C=C/C=N/Nc1nc(N2CCCCC2)nc(N2CCCCC2)n1	?	?	?	5%	40µM*
CCCc1cc(=O)oc2cc(OC(C)C(=O)NC3CC(C)(C)NC(C)(C)C3)ccc12 (stereo unspecified)	-2%	-13%	36%	-10%	7.1µM*
Cc1nn(C(=O)COc2ccc(Cl)cc2)c(C)c1Sc1ccccc1	9%	9%	53%	-2%	-21%[59 µM]
O=C(c1cc(-c2ccncc2)nc2ccccc12)N1CCN(c2ccccc2O)CC1	-32%	-35%	17%	6%	9%

High-throughput results as filed in PubChem.
